The list is not random: actives were taken first. Their share in the collection is about 1.4%.
GALR2 antag: GALR2 antagonists in receptor-expressing cells, primary screen | AID 828, 2007 | antagonist mode | Galanin receptor type 2 (Homo sapiens), O43603 | hit rate 0.39% among 140,000 | inhibition, % at 4 µM; in the data active = inhibition above about 27%;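 also: cells stimulated with galanin 1-16 at roughly its EC80; 0% = agonist challenge control and 100% = basal control without agonist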
Target sequence (O43603 whole entry, looked up): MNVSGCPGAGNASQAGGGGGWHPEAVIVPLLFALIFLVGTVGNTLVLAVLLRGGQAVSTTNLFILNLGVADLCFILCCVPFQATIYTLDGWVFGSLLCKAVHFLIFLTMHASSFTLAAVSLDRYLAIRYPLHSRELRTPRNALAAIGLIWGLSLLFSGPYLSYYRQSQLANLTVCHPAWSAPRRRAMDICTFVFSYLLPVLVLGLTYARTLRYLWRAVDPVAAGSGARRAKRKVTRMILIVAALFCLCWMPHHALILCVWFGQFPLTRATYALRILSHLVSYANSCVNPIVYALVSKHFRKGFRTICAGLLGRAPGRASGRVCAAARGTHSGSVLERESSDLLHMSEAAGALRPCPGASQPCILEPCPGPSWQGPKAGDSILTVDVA
S1P2 agonist: S1P2 receptor agonists, primary screen, cell-based. Sphingosine 1-phosphate receptor 2 (Homo sapiens), O95136. S1P2-expressing cell line, agonist reporter read-out. activation, % at 4.5 µM. hit rate 0.46% among 97,000. AID 729, 2007; in the data active = activation above about 16%;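 also: 0% = vehicle low control and 100% = maximal reference agonist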
Smad3 inh: Smad3/FoxH1 peptide binding inhibitors, primary screen, biochemical, TR-FRET; Mothers against decapentaplegic homolog 3 (Homo sapiens), P84022; TR-FRET Smad3/Dy647-FoxH1 peptide binding, europium anti-His; inhibition, % at 25 µM; hit rate 0.29% among 88,000; AID 630, 2007;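 active = compounds that reduce the energy-transfer binding signal between the protein and its labelled peptide by more than half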;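 also: 0% = Smad3 plus labelled peptide maximal FRET and 100% = peptide-only background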
MT1-MMP txn act: MT1-MMP promoter reporter activation – cell-based, luciferase luminescence, primary screen; AID 750, 2007; activation factor at 10 µM; HT1080 MT1-MMP promoter luciferase reporter, overnight; stronger effect = higher value; hit rate 0.16% among 86,000;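 active = activation factor of at least 2 for MT1-MMP transcription at 10 µM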
GALR2 ag: GALR2 receptor agonists, primary screen, cell-based | Galanin receptor type 2 (Homo sapiens), O43603 | GALR2-expressing cells, agonist activation read-out | activation, % (test concentration not listed) | hit rate 0.48% among 140,000 | AID 803, 2007; in the data active = activation above about 5%, passing the limit was not always enough;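 also: 0% = vehicle buffer wells and 100% = reference agonist at full effect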
S1P2 antag: human S1P2 receptor antagonists, primary screen, cell-based; cell-based S1P2 antagonist assay, inhibition at 5 uM; inhibition, % at 5 µM; hit rate 0.21% among 97,000; AID 736, 2007; in the data active = inhibition above about 45%;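 also: CRE beta-lactamase reporter cells expressing human S1P2 stimulated with S1P; 0% = agonist at EC80 alone and 100% = agonist plus reference antagonist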
Active calls of the source: *; / = no result given.

SMILES | GALR2 antag | S1P2 agonist | Smad3 inh | MT1-MMP txn act | GALR2 ag | S1P2 antag
CCOC(=O)N1CCC(NC(=O)C2CCCN(Cc3nc(-c4cccc(Cl)c4)oc3C)C2)CC1 (centres undefined) | 25 | -2 | / | / | -1 | 61*
CCn1c2ccc(OC)cc2c2nc3ccccc3nc21 | -1 | 34* | 3 | 1.1 | -1 | -33
CCn1c(CCCc2nc3c([nH]2)c(=O)n(C)c(=O)n3C)nc2c1c(=O)n(C)c(=O)n2C | / | / | 7 | / | / | /
COc1ccc(C(NC(=O)/C=C/c2ccco2)c2ccc(OC)cc2)cc1 | 15 | / | / | / | -1 | /
O=C(O)CCc1ccc(-c2ccccc2)[nH]1 | / | / | 1 | / | / | /
COc1ccccc1NC(=O)CSc1nc2n[nH]c(C)c2c(=N)n1-c1ccccc1Cl | -7 | 21* | 27 | 1.1 | -1 | -22
C#CCNc1nc(CC)nc2c1nnn2Cc1ccccc1F | -3 | 28* | -6 | 1.1 | 0 | -30
O=C(NCCCN1CCOCC1)C1CC(=O)N(CCc2ccccc2)C1 (centres undefined) | -1 | 2 | / | 1.1 | -3 | 6
CCOC(=O)c1c(NC(=O)c2nn(CC)cc2Br)c(C#N)nn1-c1ccccc1 | 11 | 1 | 6 | 1.1 | 0 | -24
CCN(CC)c1ccc(C(=O)OCc2cc(=O)oc3cc(O)ccc23)cc1 | -1 | -4 | / | / | 1 | -6
c1ccc(-c2nc3ccccc3[nH]2)nc1 | 8 | / | / | / | 0 | /
Nc1c(C(=O)NCCN2CCOCC2)c2nc3ccccc3nc2n1-c1ccccc1 | 1 | 0 | 3 | 1 | 2 | -4
Cc1nnc(Sc2nc3c(c(=O)[nH]c(=O)n3C)n2CCCc2ccccc2)s1 | -5 | 27* | -1 | / | -3 | -31
COc1ccccc1CNC(=O)c1c(N)n(CCCN2CCOCC2)c2nc3ccccc3nc12 | -16 | 58* | / | / | 28* | -93
Fc1ccccc1N1CC(c2ccccc2)C(c2cccs2)=N1 (centres undefined) | -7 | 23* | 13 | 1.2 | 46* | -34
OCCN(CCO)c1ncnc2c1sc1nc(N3CCOCC3)c3c(c12)CCCC3 | 2 | 23* | 6 | 1 | 1 | -51
Cc1cccc(OCC(O)CN2CC3(C)CC2CC(C)(C)C3)c1 (centres undefined) | 4 | / | / | / | 6.8* | /
O=C(Cc1c[nH]c2ccccc12)Nc1nc2ccccc2[nH]1 | 18 | 609* | 11 | 1.6 | -2 | 10
c1ccc(-c2nc(N3CCCCC3)nc3ccccc23)cc1 | -2 | 3 | 6 | 1.1 | 1 | -19
Cc1ccc2nc3c(cc(C#N)c(=O)n3CC3CCCO3)c(=O)n2c1 (centres undefined) | -5 | / | 2 | 1 | 6.8* | /
Cc1cccn2c(=O)c3cc(C(=O)NCCc4ccccc4)c(=N)n(CCCn4ccnc4)c3nc12 | -5 | 64* | / | / | 8 | -98
NC(=O)CSc1nnc(Cc2csc(Nc3ccccc3)n2)n1Cc1ccccc1 | 4 | -4 | 86* | 1.1 | -2 | -1
O=C1c2ccccc2C(O)(O)[C@@]1(O)[C@]1(O)C(=O)c2ccccc2C1(O)O | / | / | 17 | / | / | /
Cc1cccc(NC(=O)Nc2cccc(C#N)c2)n1 | 18 | / | 3 | 1.4 | 0 | /
[Cu].[NH-][C@H](CC(=O)O)C(=O)O.[NH-][C@H](CC(=O)O)C(=O)O | / | / | 3 | / | / | /
SMILES | GALR2 antag | S1P2 agonist | Smad3 inh | MT1-MMP txn act | GALR2 ag | S1P2 antag
CC(C)Cn1c(N)c(C(=O)COC(=O)CC23CC4CC(CC(C4)C2)C3)c(=O)n(C)c1=O | 25 | -2 | 12 | 1 | -2 | 59*
CC(=O)[C@@H](C)CCO[C@]1(C)OCC[C@@H]1C | / | / | -5 | / | / | /
Cn1nnnc1SCC(=O)N1c2ccccc2Sc2ccccc21 | -5 | 2 | 1 | 1.2 | -1 | 15
C[N+](C)(N)Cc1nc(-c2ccc(Cl)cc2)no1 | / | / | 5 | / | / | /
CCN1C=C(C(=O)OC)C(c2cccc(C)c2)C(C(=O)OC)=C1 | 6 | 13 | 0 | 1 | 14* | -9
COc1ccccc1N=c1oc2cc(O)ccc2cc1C(N)=O | -46 | 45* | / | 0.9 | 20* | -34
O=C(CS(=O)(=O)c1ccccc1)N1CCCCCC1 | 9 | -6 | 7 | 1.4 | -3 | 5
CCCc1ccc(-c2ccc(F)c(N)c2)nc1 | 2 | -9 | 10 | / | -3 | 17
O=C(NCCCN1CCCCCC1)C1CC(=O)N(CCc2ccccc2)C1 (centres undefined) | -1 | -6 | 60* | 1.1 | -3 | 3
CCCC(c1cc(C(C)(C)C)c(O)cc1C)c1cc(C(C)(C)C)c(O)cc1C | / | / | 1 | / | / | /
CN(c1ccccc1)c1ccc(/C=C/[N+](=O)[O-])cc1 | 24 | / | / | / | 5.5* | /
CCN(CC)c1ccc2c(C)c(CN3CCOCC3)c(=O)oc2c1 | -1 | 26* | 5 | 1.3 | 6.2* | -20
COc1ccccc1NC(=O)CN1CCC(n2nnc3cc(F)ccc32)CC1 | 3 | 8 | 9 | 1.2 | -2 | -5
NC1=N[C@@H](c2ccc(Cl)cc2)N(c2ccc(S(=O)(=O)Nc3ncccn3)cc2)C(N)=N1 | / | / | 52* | / | / | /
Cn1c(=O)oc2cc(S(=O)(=O)NCC3CCCO3)ccc21 (centres undefined) | 14 | 20* | 2 | 1.3 | 1 | 6
CO[C@@H]1/C=C\O[C@]2(C)Oc3c(C)c(O)c4c(O)c(c(CN(C)C)c(O)c4c3C2=O)NC(=O)C(C)=C/C=C\[C@@H](C)[C@@H](O)[C@H](C)[C@@H](O)[C@H](C)[C@H](OC(C)=O)[C@@H]1C | / | / | 5 | / | / | /
CCC(=O)Nc1cc(NC(=O)CSc2ncc(-c3ccc(F)cc3)n2Cc2ccco2)ccc1C | -5 | -7 | -1 | 2.1* | 0 | -5
N[C@@H](CCCCO)C(=O)O | / | / | -4 | / | / | /
C/C(=N\O)c1ccc2cc(Br)c3ccccc3c2c1 | / | / | 12 | / | / | /
COc1ccc(N2CCn3c2nc2c3c(=O)n(CCCc3ccccc3)c(=O)n2C)c(OC)c1 | 0 | -4 | -2 | 1 | -1 | 58*
O=[N+]([O-])c1ccc(Cl)c(CNc2ncnc3c2ncn3[C@@H]2CCCCO2)c1 | / | / | 2 | / | / | /
Cc1cc2ccccc2c[n+]1CC(O)C[n+]1cc2ccccc2cc1C | / | / | -9 | / | / | /
O=S(=O)(C/C(=C/CO)S(=O)(=O)c1ccccc1)c1ccccc1 | 82* | -8 | / | 0.6 | 0 | 80*
CC(C)(CO[C@@H]1C[C@@H]2CC[C@@]1(C)C2(C)C)[N+](=O)[O-] | / | / | -2 | / | / | /
COCCCn1c(=N)c(C(=O)NCC2CCCO2)cc2c(=O)n3ccccc3nc21 (centres undefined) | -10 | 24* | / | 1.1 | 19* | -31
N#Cc1ccc(-c2cccnc2)nc1SCC(=O)Nc1sc2c(c1C#N)CCC2 | 9 | / | 4 | 1.1 | 6.9* | /

Screening results as filed in PubChem BioAssay.
